The values that follow come from PubChem BioAssay (Tox21).

Assay [1] is described as follows: Nuclear factor erythroid 2-related factor 2/antioxidant responsive element (Nrf2/ARE) small molecule agonists: qHTS cell viability counter screen in human keratinocytes (AID 1919968; active = well fitted curve in the direction sought with a large enough effect in the repeat runs; an effect the other way counts as inactive or inconclusive; also: nearly all actives have a fitted effect of over 55% in size). The procedure, abridged: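 In human HaCaT keratinocytes stably expressing an ARE-driven luciferase, compound exposure lasted 23 h at 37 C under 5% CO2. Viable cells are quantified with a protease-based fluorogenic reagent (CellTiter-Fluor) read 1 h after addition.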

Assay [2] in a line: Nuclear factor erythroid 2-related factor 2/antioxidant responsive element (Nrf2/ARE) small molecule agonists: luciferase reporter gene qHTS assay in human keratinocytes (AID 1919969; also: nearly all actives have a fitted effect of over 35% in size). (In a reporter assay the amount or activity of a reporter protein is the signal.)
Assay [3] addresses Gonadotropin-releasing hormone receptor (Homo sapiens) (UniProt P30968). Description: Human gonadotropin-releasing hormone receptor (GnRHR) small molecule agonists, calcium flux assay in GnRHR-HEK293 cells (AID 1920063). Also: nearly all actives have a fitted effect of over 35% in size. Also: potency is read from the fitted curve at half-maximal effect. The procedure, abridged:
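Intracellular calcium rise is the read-out: engineered human GnRHR HEK293 cells, dye-loaded, are exposed to DMSO-dissolved compounds and fluorescence at Ex/Em 480/540 is tracked for 3 min.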
On the technique in general: Calcium flux is commonly read through the fluorescence of an indicator in the cells.

Assay [4] addresses KiSS-1 receptor (Homo sapiens) (UniProt Q969F8). Description: Human kisspeptin (KISS1R) small molecule agonists, calcium flux assay in KISS1R-HEK293 cells (AID 1920064; active = well fitted curve in the direction sought with a large enough effect in the repeat runs; an effect the other way counts as inactive or inconclusive). The procedure, abridged: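 Concentration-response testing used 15 concentrations in triplicate on human KISS1R-expressing HEK293 cells. Calcium-dependent fluorescence (Ex/Em 480/540) was followed kinetically for 3 min after compound transfer.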

Assay [5] in a line: G protein-coupled receptor (GPCR) small molecule agonists, calcium flux assay: HEK293 wild type cell line counter screen (AID 1920065). An outline of the steps:
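Fluorescence intensity signals activation. After overnight (18 h) culture and a 1 h calcium dye load at 37 C, compounds are added by pin tool and the plate read at 480/540 nm for 3 min in 1 s steps.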

The nature of assay [6]: p53 small molecule agonists, cell-based qHTS assay with human liver microsomes: qHTS cell viability counter screen (AID 1963579). Also: nearly all actives have a fitted effect of over 45% in size. The procedure, abridged:
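p53RE-bla cells (4,000/well) were pre-incubated 5 h at 37 C, then given compounds in DMSO plus human liver microsomes (0.5 mg/mL final) and NADPH (0.5 mg/mL final) for 16 h at 37 C. Viability was read by CellTiter-Glo luminescence.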

A short description of assay [7]: p53 small molecule agonists, cell-based qHTS assay: qHTS cell viability counter screen (AID 1963581). Also: nearly all actives have a fitted effect of over 45% in size. An outline of the steps:
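Luminescence from CellTiter-Glo, reflecting ATP content, serves as the cytotoxicity measure; it is taken after the 2 h reporter substrate step in HCT-116 p53RE-bla cells dosed for 16 h at 37 C.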
(In general: Quantitative high-throughput screening tests each substance at several concentrations.)

In assay [8] the target is 5-hydroxytryptamine receptor 2A (Homo sapiens) (UniProt P28223). Description: 5-hydroxytryptamine receptor 2A (HTR2A) small molecule antagonists, cell-based qHTS assay (AID 1963586). Also: nearly all actives have a fitted effect of over 45% in size. Also: potency is read from the fitted curve at half-maximal effect. The procedure, abridged:
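CHO cells stably expressing human HTR2A were plated for 18 h at 37 C, then loaded with calcium dye for 1 h. Compounds were preincubated 5 min at room temperature before DOI (4 nM solution) was added. Kinetic fluorescence was read for 3 min.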

For assay [9] the target is unchanged. Description: 5-hydroxytryptamine receptor 2A (HTR2A) small molecule agonists, cell-based qHTS assay (AID 1963587). Also: nearly all actives have a fitted effect of over 30% in size. Also: potency is read from the fitted curve at half-maximal effect. An outline of the steps:
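Kinetic calcium-flux fluorescence (2 min, 1 sec intervals) after compound addition in agonist mode. HTR2A-CHO cells were cultured 18 h, then dye-loaded 1 h at 37 C.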

Assay [10] has as its target Muscarinic acetylcholine receptor M1 (Homo sapiens) (UniProt P11229). Nature of the assay: Cholinergic receptor muscarinic 1 (CHRM1) small molecule antagonists, cell-based qHTS assay (AID 1963588). Also: nearly all actives have a fitted effect of over 40% in size. The procedure, abridged:
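Compounds were tested at 15 concentrations in three independent runs. Dye-loaded CHRM1-CHO cells were exposed 5 min at room temperature before stimulation by acetylcholine added at 50nM. Intracellular calcium was read kinetically on FDSS for 3 min.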

Assay [11] shares this target. Nature of the assay: Cholinergic receptor muscarinic 1 (CHRM1) small molecule agonists, cell-based qHTS assay (AID 1963589). Also: nearly all actives have a fitted effect of over 35% in size. An outline of the steps:
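Fluorescent calcium dye reports M1 activation in stably transfected CHO cells. Compounds, 15 concentrations, added after 1 h dye loading at 37 C; kinetic reading at 1 sec intervals.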

The nature of assay [12]: cAMP Responsive Elements (CRE) small molecule agonists, cell-based qHTS assay (AID 1963590). An outline of the steps: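 Compound exposure lasted 3 h at 37 C/5% CO2 in CRE-bla HEK 293T cells grown in assay medium with 10% dialyzed FBS and 25 mM HEPES. Reporter signal came from LiveBLAzer B/G FRET substrate, 2 h, room temperature.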
Assay [13] is described as follows: cAMP Responsive Elements (CRE) small molecule antagonists, cell-based qHTS assay (AID 1963591; active = well fitted inhibition curve with a large enough effect in the signal ratio in the repeat runs, not every such curve was filed as active; the % refers to the signal ratio). An outline of the steps:
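Stimulation used NKH477 at a final 0.25 uM for 3 h in compound-treated CRE-bla HEK293T cells, seeded 18 h beforehand. Reporter activity was measured with LiveBLAzer B/G FRET substrate after 2 h at room temperature.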

Assay [14] addresses Beta-2 adrenergic receptor (Homo sapiens) (UniProt P07550). Nature of the assay: Adrenergic beta2 receptor (ADRB2) small molecule antagonists, cell-based qHTS assay (AID 1963592). Also: series mostly up to about 92 µM; nearly all actives have a fitted effect of over 50% in size. The procedure, abridged:
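Assay format: CHO-ADRB2 cells, 18-20hr seeding at 37C/5% CO2, then compound plus 1nM isoproterenol agonist mix for 0.5hr RT. Homogeneous time-resolved fluorescence cAMP detection after 1hr, expressed as 665/615 nm ratio.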

The target is the same in assay [15]. Nature of the assay: Adrenergic beta2 receptor (ADRB2) small molecule agonists, cell-based qHTS assay (AID 1963593).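 Also: CHO cells stably overexpressing human ADRB2.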 The procedure, abridged: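 CHO cells stably over-expressing ADRB2 were plated overnight at 37C, then dosed with compounds plus a stimulation mix containing 100uM IBMX and 25uM Ro-20-1724 for 0.5hr at room temperature. cAMP was measured by HTRF competition, 1hr.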

The target in assay [16] is D(2) dopamine receptor (Homo sapiens) (UniProt P14416). Nature of the assay: Dopamine D2 receptor (DRD2) small molecule agonists, cell-based qHTS assay (AID 1963594). Also: nearly all actives have a fitted effect of over 35% in size. An outline of the steps:
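cAMP accumulation in DRD2-HEK293 cells measured by HTRF after 1 h detection; compounds added 10 min before NKH477 (200nM […]) forskolin-analogue stimulation, 30 min at room temperature, with Ro20-1724 present at 0.1 mM final.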

Assay [17] shares this target. Nature of the assay: Dopamine D2 receptor (DRD2) small molecule antagonists, cell-based qHTS assay (AID 1963595; active = well fitted inhibition curve with a large enough effect in the signal ratio in the repeat runs, with a control signal flat; the % refers to the signal ratio; also: potency is read from the fitted curve at half-maximal effect). An outline of the steps:
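Cells were plated and grown for 24 h at 37 °C. Ro20-1724 (0.1 mM final) went in first, then compound for 10 min. NKH477 (200 nM) with quinpirole (12 nM) followed for 30 min at RT, then HTRF detection reagents for 1 h.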

Assay [18] is described as follows: p53 small molecule agonists, cell-based qHTS assay (AID 1963582; active = well fitted activation curve with a large enough effect in the signal ratio in the repeat runs, not every such curve was filed as active; the % refers to the signal ratio). The procedure, abridged:
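After plating, p53RE-bla cells sat 5 h in the incubator; compounds or DMSO vehicle were pinned in; a 16 h incubation at 37 C followed; FRET substrate was added and, 2 h later at RT, fluorescence was measured.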

A short description of assay [19]: p53 small molecule agonists, cell-based qHTS assay with human liver microsomes (AID 1963577). An outline of the steps:
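p53RE-bla reporter cells were pre-incubated 5 h at 37 C, then treated with compounds plus human liver microsomes (0.5 mg/mL final) and NADPH (0.5 mg/mL final) for 16 h at 37 C. Beta-lactamase activity was read by LiveBLAzer fluorescence after 2 h at room temperature.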

The nature of assay [20]: p53 small molecule agonists, cell-based qHTS assay with rat liver microsomes: qHTS cell viability counter screen (AID 1963580). Also: nearly all actives have a fitted effect of over 45% in size. An outline of the steps: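 Cytotoxicity counter screen: intracellular ATP read by CellTiter-Glo luminescence in the p53 reporter wells. HCT-116 p53RE-bla cells were treated for 16 h at 37 C alongside rat liver microsomes and NADPH, each 0.5 mg/mL final.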

“And” between values parts separate entries of the source, which are not always exact repeats. Equal entries are not always repeated. Results filed as inconclusive are left out. Some compounds were tested as several samples or in several runs, with calls that do not always agree. The source made the active and inactive calls. Unless noted, calls follow the shape of the full dose curve.
% is scaled to controls: 0 for no effect and ±100 for the full control effect.

Sequence of 5-hydroxytryptamine receptor 2A (Homo sapiens) (P28223 whole entry, looked up): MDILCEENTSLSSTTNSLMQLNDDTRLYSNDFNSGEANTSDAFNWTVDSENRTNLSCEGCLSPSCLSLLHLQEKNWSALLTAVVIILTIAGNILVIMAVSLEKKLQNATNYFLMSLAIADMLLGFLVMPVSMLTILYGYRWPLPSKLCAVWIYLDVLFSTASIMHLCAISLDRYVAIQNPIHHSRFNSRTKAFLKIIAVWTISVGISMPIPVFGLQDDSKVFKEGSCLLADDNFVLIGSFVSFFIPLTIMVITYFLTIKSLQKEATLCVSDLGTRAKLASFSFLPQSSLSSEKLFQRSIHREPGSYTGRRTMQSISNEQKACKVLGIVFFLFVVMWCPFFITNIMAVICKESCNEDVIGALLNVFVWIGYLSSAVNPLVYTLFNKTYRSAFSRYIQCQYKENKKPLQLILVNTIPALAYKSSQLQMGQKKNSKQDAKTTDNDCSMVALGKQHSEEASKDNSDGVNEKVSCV
Sequence of D(2) dopamine receptor (Homo sapiens) (P14416 whole entry, looked up): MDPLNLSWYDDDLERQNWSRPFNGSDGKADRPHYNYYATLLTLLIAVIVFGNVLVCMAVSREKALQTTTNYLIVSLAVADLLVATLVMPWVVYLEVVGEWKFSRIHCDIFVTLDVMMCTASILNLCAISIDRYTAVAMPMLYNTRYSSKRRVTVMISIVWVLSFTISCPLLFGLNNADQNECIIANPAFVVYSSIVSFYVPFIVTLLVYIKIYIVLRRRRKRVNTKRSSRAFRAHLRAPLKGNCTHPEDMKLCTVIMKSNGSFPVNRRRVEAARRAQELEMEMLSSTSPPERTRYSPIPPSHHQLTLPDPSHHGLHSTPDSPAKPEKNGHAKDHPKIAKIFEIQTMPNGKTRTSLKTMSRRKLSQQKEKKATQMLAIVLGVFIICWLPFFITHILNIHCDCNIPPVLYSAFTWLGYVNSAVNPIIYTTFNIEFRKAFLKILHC
Sequence of Muscarinic acetylcholine receptor M1 (Homo sapiens) (P11229 whole entry, looked up): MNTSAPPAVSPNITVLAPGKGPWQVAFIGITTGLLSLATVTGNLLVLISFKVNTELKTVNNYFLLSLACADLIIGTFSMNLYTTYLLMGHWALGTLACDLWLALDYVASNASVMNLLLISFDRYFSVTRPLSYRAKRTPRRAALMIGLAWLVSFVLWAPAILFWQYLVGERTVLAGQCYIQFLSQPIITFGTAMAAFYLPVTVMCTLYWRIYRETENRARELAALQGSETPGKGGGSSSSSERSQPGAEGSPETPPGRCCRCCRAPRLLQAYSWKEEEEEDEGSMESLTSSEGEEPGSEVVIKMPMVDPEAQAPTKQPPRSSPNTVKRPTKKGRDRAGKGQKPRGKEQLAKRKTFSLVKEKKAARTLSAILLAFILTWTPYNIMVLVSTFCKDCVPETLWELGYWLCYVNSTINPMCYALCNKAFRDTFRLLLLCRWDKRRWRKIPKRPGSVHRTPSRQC
Sequence of Gonadotropin-releasing hormone receptor (Homo sapiens) (P30968 whole entry, looked up): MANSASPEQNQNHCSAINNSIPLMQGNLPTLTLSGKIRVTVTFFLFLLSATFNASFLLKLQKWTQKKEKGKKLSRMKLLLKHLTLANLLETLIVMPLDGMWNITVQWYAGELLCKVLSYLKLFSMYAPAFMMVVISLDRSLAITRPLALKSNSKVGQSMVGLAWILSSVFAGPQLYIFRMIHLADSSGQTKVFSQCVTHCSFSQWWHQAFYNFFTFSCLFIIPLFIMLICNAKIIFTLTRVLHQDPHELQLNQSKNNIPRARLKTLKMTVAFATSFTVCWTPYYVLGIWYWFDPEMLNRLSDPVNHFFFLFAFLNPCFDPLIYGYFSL
Sequence of Beta-2 adrenergic receptor (Homo sapiens) (P07550 whole entry, looked up): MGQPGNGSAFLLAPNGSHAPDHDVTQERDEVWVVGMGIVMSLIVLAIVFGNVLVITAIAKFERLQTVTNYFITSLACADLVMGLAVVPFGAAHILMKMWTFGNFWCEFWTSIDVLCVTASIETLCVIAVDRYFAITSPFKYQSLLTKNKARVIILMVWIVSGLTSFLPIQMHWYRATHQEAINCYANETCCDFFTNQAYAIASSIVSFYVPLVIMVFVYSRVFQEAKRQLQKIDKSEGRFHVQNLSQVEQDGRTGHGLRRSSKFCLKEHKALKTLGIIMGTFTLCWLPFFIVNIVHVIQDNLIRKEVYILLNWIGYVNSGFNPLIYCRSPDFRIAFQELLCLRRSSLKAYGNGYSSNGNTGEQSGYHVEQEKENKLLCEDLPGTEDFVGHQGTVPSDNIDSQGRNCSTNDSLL
Sequence of KiSS-1 receptor (Homo sapiens) (Q969F8 whole entry, looked up): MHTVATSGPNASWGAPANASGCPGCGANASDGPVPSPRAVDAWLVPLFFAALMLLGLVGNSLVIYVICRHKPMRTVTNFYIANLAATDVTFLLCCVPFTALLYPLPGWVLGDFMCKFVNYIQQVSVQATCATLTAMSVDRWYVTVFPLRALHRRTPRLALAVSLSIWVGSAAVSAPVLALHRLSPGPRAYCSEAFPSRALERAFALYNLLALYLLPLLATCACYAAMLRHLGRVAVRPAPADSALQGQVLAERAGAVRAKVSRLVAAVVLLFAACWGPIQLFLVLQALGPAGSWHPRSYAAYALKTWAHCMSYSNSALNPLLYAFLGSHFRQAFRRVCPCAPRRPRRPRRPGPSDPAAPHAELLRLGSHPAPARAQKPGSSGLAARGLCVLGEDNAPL

For `CCCN1C=CN(C)C1`, the Potency entry in [1], in assay [2], in assay [3], in assay [4], in assay [5] and in assay [6] was “inactive” each time. Moreover, the Potency result in [7], in [8], in [9], in assay [10], in assay [11] and in [12] was “inactive” each time. The Potency result in assay [13], in assay [14], in [15], in assay [16] and in [17] was “inactive” in each case.
For the compound `CC(C)(C)NCC(O)c1ccc(O)c(CO)c1` (stereo unspecified), the Potency entry in assay [1], in assay [2], in assay [4], in assay [5], in assay [7] and in [18] was “inactive” in each case. In [16], the Potency result is “inactive”. Also, the Potency is 30.1 nM (active) in assay [3]; 962 nM (active) and 750 nM (active) in assay [17].
For the compound `O=C(COc1ccc(Cl)cc1)N1CCN(Cc2ccc3c(c2)OCO3)CC1`, the Potency result in assay [1], in [2], in [3], in assay [4], in assay [5] and in [6] was “inactive” throughout. Also, the Potency entry in [7], in assay [11], in assay [12], in assay [13], in assay [14] and in assay [16] was “inactive” each time. Also, the Potency result in [17] was “inactive”. In assay [8], the Potency is 29.8 µM (active) and inactive.
As for `C=CC(=O)OCCOC1C2CCC1C1CC=CC12` (stereo unspecified), the activity change, negative = cytotoxicity in assay [1] is 0.243% [at 19 µM] (inactive); in assay [6], -0.599% [at 13.5 µM] (inactive); in [20], -0.677% [at 13.5 µM] (inactive); in [7], 10.1% [at 13.5 µM] (inactive). Moreover, the activity, positive = activation in assay [2] is -2.46% [at 19 µM] (inactive). The activity change in [3] was -0.687% [at 11.8 µM, stronger effect = higher value] (inactive). For the same compound, the activation in assay [4] was 0.154% [at 15.8 µM] (inactive); in assay [19], -3.49% [at 13.5 µM] (inactive); in assay [18], -0.725% [at 13.5 µM] (inactive); in [9], -3.51% [at 15.9 µM] (inactive); in [11] it was 0.0965% [at 15.8 µM] (inactive); in assay [12], -0.462% [at 19 µM] (inactive). Moreover, the activation in assay [15] is -22.8% [at 19 µM] (inactive); in assay [16], -2.06% [at 19 µM] (inactive). Also, the activity, negative = inhibition in assay [8] was 14.3% [at 12.7 µM] (inactive); in assay [10] it was 1.12% [at 12.6 µM] (inactive). In addition, the results for the activity change, negative = inhibition in assay [13], in assay [14] and in [17] were -8.52% [at 18.9 µM] (inactive), -1.49% [at 19 µM] (inactive) and 7.6% [at 18.9 µM] (inactive), respectively.
Regarding `Cc1cccnc1`, the Potency result in [1], in assay [2], in assay [3], in [4], in assay [5] and in assay [20] was “inactive” each time. The Potency result in assay [7], in [8], in assay [9], in [10], in assay [12] and in assay [13] was “inactive” throughout. Besides, the Potency result in assay [14], in assay [15], in assay [16] and in assay [17] was “inactive” in each case.
On to `CCC(C(=O)OCCOCCN(CC)CC)c1ccccc1` (stereo unspecified), for which the Potency result in assay [1], in [2], in [3], in assay [4], in assay [19] and in assay [6] was “inactive” each time. In addition, the Potency entry in assay [20], in assay [7], in assay [18], in [8], in [10] and in assay [11] was “inactive” in each case. For the same compound, the Potency entry in [12], in assay [13], in assay [14], in assay [15], in [16] and in [17] was “inactive” throughout. Moreover, the Potency in assay [9] is 2680 nM (active).
Take `O=C(O)c1ccco1`: the Potency entry in [1], in assay [2], in [3], in assay [4], in assay [19] and in assay [6] was “inactive” in each case. Moreover, the Potency entry in assay [20], in assay [7], in [8], in assay [9], in assay [10] and in assay [11] was “inactive” throughout. The Potency result in assay [12], in [13], in [14], in [16] and in assay [17] was “inactive” each time.
